Data on 15 compounds can be found in PubChem BioAssay (NCI).

Among the test systems are RPMI-8226 leukemia; OVCAR-8 ovarian; SK-OV-3 ovarian; IGROV1 ovarian; OVCAR-3 ovarian; HS 578T breast; NCI/ADR-RES ovarian; T-47D breast; OVCAR-5 ovarian; OVCAR-4 ovarian.
Common to all, as to experiment: NCI-60 one-dose screen, 48 h (100 = growth as untreated, 0 = no growth, -100 = all killed)
Common to all, as to settings: 10 µM unless noted

About 83,000 compounds went through this panel and 20% of them were active in at least one assay; those are over-represented in the sample as a whole.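 Single-concentration screen, 48 h exposure, 96-well plates. Endpoint: percent growth. Below 10 = active.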 A number with no mark means an inactive call. Activity calls are given as the source filed them.

As for `Cc1ccc(CN2CCC(C(=O)Nc3ccc(-c4cc5ccccc5[nH]4)cc3)CC2)o1`, the growth in the assay with RPMI-8226 leukemia was 20.5%; with OVCAR-8 ovarian, 53.3%; with SK-OV-3 ovarian it was 107%; with IGROV1 ovarian, 61%; with OVCAR-3 ovarian, 49.4%; in the assay on HS 578T breast it was 67%. Moreover, the growth with NCI/ADR-RES ovarian is 44.3%; with T-47D breast, 92.1%.
For the compound `O=C(NC1CCN(Cc2ccccc2)CC1)c1cc2nc(-c3ccc(Cl)s3)cc(C(F)(F)F)n2n1`, the growth in the assay on RPMI-8226 leukemia is -18.4% (active); in the assay on OVCAR-5 ovarian, 93.2%; in the assay with OVCAR-4 ovarian, 66.4%; with SK-OV-3 ovarian it was 92.6%; in the assay with IGROV1 ovarian, 118%; in the assay with OVCAR-3 ovarian it was 89.9%. Besides, the growth in the assay with HS 578T breast is 87.3%; with NCI/ADR-RES ovarian, 94.4%; with T-47D breast, 97.1%.
As for `COc1ccc(/C=C2\CCC/C(=C\c3ccc(OC)c(OC)c3)C2=O)cc1OC`, the growth is -4.53% (active) in the assay on RPMI-8226 leukemia; 41% in the assay on OVCAR-5 ovarian; -0.91% (active) with OVCAR-4 ovarian; 29.7% in the assay with SK-OV-3 ovarian; 4.96% (active) in the assay on IGROV1 ovarian; 13.8% with OVCAR-3 ovarian. The growth in the assay with HS 578T breast was 41.2%; in the assay with NCI/ADR-RES ovarian, 11%; in the assay on T-47D breast it was 19.3%.
As for `COc1cc(OC)cc(N2C(=O)N(Cc3ccc(C(C)(C)C)cc3)c3ccccc3S2(=O)=O)c1`, the growth is 34.6% in the assay with RPMI-8226 leukemia; 86.2% with OVCAR-5 ovarian; 81.8% with OVCAR-4 ovarian; 93.4% in the assay on SK-OV-3 ovarian; 86.4% in the assay on IGROV1 ovarian; 92.2% in the assay with OVCAR-3 ovarian. Moreover, the values for the growth in the assay with HS 578T breast, with NCI/ADR-RES ovarian and in the assay with T-47D breast were 90.9%, 73.2% and 81.1%, respectively.
`COc1cc2nc(NC3CCCC3)nc(NC3CCN(C(C)C)CC3)c2cc1OC`: the growth in the assay on RPMI-8226 leukemia was -10.7% (active); in the assay on OVCAR-5 ovarian, 107%; with OVCAR-4 ovarian, 69%; with IGROV1 ovarian it was 82%; in the assay with OVCAR-3 ovarian, 89.4%; in the assay on HS 578T breast, 79.6%. Besides, the growth in the assay on NCI/ADR-RES ovarian is 101%; in the assay with T-47D breast, 17.4%.
In the case of `COC(=O)[C@H](NC(=O)C1(C)CCC[C@]2(C)[C@H]3C[C@H]4C(C(C)C)=C[C@]3(CC[C@@H]12)[C@@H]1C(=O)CCC(=O)[C@@H]14)C(C)C` (some centres not stated), the growth is 103% in the assay with RPMI-8226 leukemia; 101% in the assay with OVCAR-8 ovarian; 94.5% in the assay with OVCAR-4 ovarian; 91.9% in the assay on IGROV1 ovarian; 109% in the assay with OVCAR-3 ovarian; 92.9% in the assay with HS 578T breast. Also, the growth is 96.1% in the assay with NCI/ADR-RES ovarian and 94.2% with T-47D breast.
`Cc1cc2c(c(C)c1Cl)C(=O)/C(=C/c1ccco1)O2`: the growth in the assay with RPMI-8226 leukemia was 87%; with OVCAR-8 ovarian, 102%; in the assay on OVCAR-4 ovarian, 63.3%; with IGROV1 ovarian it was 59.2%; with OVCAR-3 ovarian, 104%; in the assay on HS 578T breast, 98.8%. In addition, the growth in the assay with NCI/ADR-RES ovarian is 104%; in the assay with T-47D breast, 47.5%.
In the case of `O=C(Nc1ccc(I)cc1F)c1cc(Br)ccc1O`, the growth was -18.9% (active) with RPMI-8226 leukemia; 23.7% with OVCAR-5 ovarian; 12.4% in the assay with OVCAR-4 ovarian; -4.76% (active) in the assay with SK-OV-3 ovarian; 16.3% with IGROV1 ovarian; 8.04% (active) with OVCAR-3 ovarian. For the same compound, the values for the growth in the assay on HS 578T breast, with NCI/ADR-RES ovarian and in the assay on T-47D breast were -3.47% (active), 7.79% (active) and -9.09% (active), respectively.
Regarding `Cn1nc(C(F)(F)F)c(-c2ccc(Cl)c(C(F)(F)F)c2)c1-c1ccc(OCc2ccc(Cl)cc2)cc1O`, the growth with RPMI-8226 leukemia was -17.9% (active); with OVCAR-5 ovarian, 53.4%; with OVCAR-4 ovarian, 30.2%; with SK-OV-3 ovarian, 20.6%; in the assay with IGROV1 ovarian, 38.9%; in the assay on OVCAR-3 ovarian, 1.24% (active). The growth in the assay on HS 578T breast was 22.8%; in the assay on NCI/ADR-RES ovarian, 8.38% (active); in the assay with T-47D breast it was -0.38% (active).
With `COc1cccc2cc(N(C)c3nc(C)nc4ccsc34)ccc12`, the growth was 12.5% in the assay with RPMI-8226 leukemia; 43.7% in the assay on OVCAR-5 ovarian; 35.5% in the assay with OVCAR-4 ovarian; 22.9% in the assay with SK-OV-3 ovarian; 3.88% (active) in the assay with OVCAR-3 ovarian; 17.7% in the assay with HS 578T breast. The growth with NCI/ADR-RES ovarian is -6.94% (active); with T-47D breast, 60%.
In the case of `COc1cc(-c2c3c(c(Br)n2Cc2ccccc2)-c2nc(N)sc2CC3)cc(OC)c1OC`, the growth was 71.9% with RPMI-8226 leukemia; 89.2% in the assay with OVCAR-8 ovarian; 107% with SK-OV-3 ovarian; 110% in the assay with IGROV1 ovarian; 95.6% in the assay with OVCAR-3 ovarian; 80% with HS 578T breast. The values for the growth with NCI/ADR-RES ovarian and in the assay on T-47D breast were 87.4% and 63.8%, respectively.
For the compound `CCOc1ccc2c(c1)CN(Cc1ccc(Cl)cc1)CO2`, the growth is 43.3% in the assay on RPMI-8226 leukemia; 90.9% in the assay with OVCAR-5 ovarian; -27.4% (active) in the assay with OVCAR-4 ovarian; 13.5% in the assay on SK-OV-3 ovarian; 71% in the assay on IGROV1 ovarian; 22.2% in the assay on OVCAR-3 ovarian. Further, the growth is -7.66% (active) in the assay with HS 578T breast, 43.7% with NCI/ADR-RES ovarian and 52.4% with T-47D breast.
With `COc1cc2nc(-c3cnc(N(C)C)nc3)nc(NC3CCN(Cc4ccccc4)CC3)c2cc1OC`, the growth is -50.5% (active) in the assay on RPMI-8226 leukemia; -94.8% (active) in the assay with OVCAR-5 ovarian; -93.5% (active) in the assay on OVCAR-4 ovarian; -68% (active) in the assay on SK-OV-3 ovarian; -76.4% (active) in the assay with IGROV1 ovarian; -85.1% (active) with OVCAR-3 ovarian. Moreover, the growth with HS 578T breast is -47% (active); with NCI/ADR-RES ovarian it was -54.1% (active); with T-47D breast, -46.6% (active).
For the compound `COC(=O)c1c2c(c(C)[n+]([O-])c1C)C(=O)C(NCc1ccc(F)c(F)c1)=CC2=O`, the growth with RPMI-8226 leukemia was 29.9%; with OVCAR-8 ovarian, 4.63% (active); in the assay on IGROV1 ovarian it was 0.321% (active); in the assay on OVCAR-3 ovarian, -19% (active); with HS 578T breast, 80.2%; in the assay on NCI/ADR-RES ovarian, -6.62% (active). For the same compound, in the assay on T-47D breast, the growth was 10.9%.
Take `C1=CC2(C=C1)OC21CCC2(C=CC3(C2)OC3C2CCCCC2)CC1` (configuration not stated): the growth in the assay with RPMI-8226 leukemia was 103%; with OVCAR-5 ovarian it was 104%; in the assay on OVCAR-4 ovarian, 103%; in the assay on SK-OV-3 ovarian, 109%; with IGROV1 ovarian it was 107%; with OVCAR-3 ovarian, 110%. In addition, the growth was 103% with HS 578T breast, 98.4% with NCI/ADR-RES ovarian and 104% in the assay on T-47D breast.
